ULK1 primary – ULK1 kinase inhibitors, primary screen, biochemical, AlphaScreen. Serine/threonine-protein kinase ULK1 (Homo sapiens), O75385. AlphaScreen Atg13 phosphorylation by ULK1, luminescence. inhibition, % at 5.96 µM. 1.9% of 30,000 active; in the data active means inhibition above about 43%
Target sequence (O75385 whole entry, looked up): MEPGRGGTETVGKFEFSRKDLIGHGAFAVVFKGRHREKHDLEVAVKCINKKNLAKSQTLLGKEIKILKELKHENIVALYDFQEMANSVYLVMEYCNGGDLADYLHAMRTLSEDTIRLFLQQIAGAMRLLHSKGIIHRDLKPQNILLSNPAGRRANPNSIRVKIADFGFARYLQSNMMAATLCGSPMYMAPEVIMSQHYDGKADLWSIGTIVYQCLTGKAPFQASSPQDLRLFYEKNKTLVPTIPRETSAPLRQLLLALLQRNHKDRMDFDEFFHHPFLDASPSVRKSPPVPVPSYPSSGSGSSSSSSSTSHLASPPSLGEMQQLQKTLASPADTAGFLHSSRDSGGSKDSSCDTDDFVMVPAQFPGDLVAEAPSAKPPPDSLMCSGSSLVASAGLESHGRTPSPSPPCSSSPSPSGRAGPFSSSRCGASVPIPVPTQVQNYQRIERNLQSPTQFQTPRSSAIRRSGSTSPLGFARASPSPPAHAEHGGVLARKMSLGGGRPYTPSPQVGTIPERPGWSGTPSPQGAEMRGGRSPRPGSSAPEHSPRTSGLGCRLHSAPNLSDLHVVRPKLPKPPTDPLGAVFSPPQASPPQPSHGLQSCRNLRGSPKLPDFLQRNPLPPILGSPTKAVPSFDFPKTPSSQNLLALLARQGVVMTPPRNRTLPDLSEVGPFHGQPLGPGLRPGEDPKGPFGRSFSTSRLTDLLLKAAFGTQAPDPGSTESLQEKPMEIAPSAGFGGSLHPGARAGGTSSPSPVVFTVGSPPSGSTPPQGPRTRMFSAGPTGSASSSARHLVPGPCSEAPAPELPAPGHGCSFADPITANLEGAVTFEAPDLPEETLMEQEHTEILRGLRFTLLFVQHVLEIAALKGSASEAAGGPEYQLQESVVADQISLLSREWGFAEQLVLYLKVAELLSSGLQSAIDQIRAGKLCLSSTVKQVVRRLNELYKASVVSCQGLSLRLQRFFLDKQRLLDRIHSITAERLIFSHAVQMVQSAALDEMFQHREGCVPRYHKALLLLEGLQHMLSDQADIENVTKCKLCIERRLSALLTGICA
ASK1 inh – ASK1 kinase inhibitors, primary screen, biochemical, AlphaScreen | inhibition, % at 7.44 µM | Mitogen-activated protein kinase kinase kinase 5 (Homo sapiens), Q99683 | AlphaScreen MKK6 phosphorylation by ASK1, luminescence | 0.99% of 22,000 active; in the data active means inhibition above about 35%
Large screens that a line does not name were inactive. Sampled rows, rich in hits. Any-hit rate of the full collection: about 2.5%.

COc1cc(Nc2cc(Nc3ccccc3C(N)=O)ccn2)ccc1N1CCOCC1	none
COc1ccc(Nc2ncc(-c3ccccc3)cn2)cc1	none (no result: ASK1 inh)
Nc1nc(NCc2ccccc2)cc(NC2CCN(Cc3ccccc3)CC2)n1	none
CC(C)n1cnc2c(Nc3ccccc3)nc(Nc3ccncc3)nc21	ULK1 primary 46
Cc1ncn(-c2ccc(Nc3nccc(-c4ccc(C#N)c(N5CCOCC5)c4)n3)cc2)n1	none
O=C(Nc1ccc(N2CCOCC2)cc1)c1ccc2nc(Nc3ccccn3)sc2c1	ULK1 primary 52
Cc1cnc(Nc2ccncc2)nc1NCCCN1CCCC1=O	none
CCN(CC)c1nc(NC2CC2)nc(N2CCN(c3ccccn3)CC2)n1	none
Cc1cccc(CC(=O)Nc2cnn(-c3cccc(-c4cccnc4)c3)c2)c1	none
COc1ccc(CCNc2nc(Nc3ccccn3)nc3nc[nH]c23)cc1	none
O=Cc1ccc(O)c(O)c1O	ULK1 primary 89 (no result: ASK1 inh)
N[C@H]1CCC[C@@H](C(=O)Nc2ccc3cnccc3c2)C1	ULK1 primary 66
Cc1ccc(-c2cc(Nc3ccccc3C(N)=O)ccn2)cc1	none
CCOC(=O)C(N)Cc1ccc(O)c(O)c1 (stereo not given)	ULK1 primary 66 (no result: ASK1 inh)
Cc1ccc(-c2cccc3cnc(NC4CCC(C(=O)N5CCCC5)CC4)nc23)cn1 (stereo not given)	none
O=C(Nc1ccc(N2CCOCC2)cc1)c1ccc2nc(Nc3ccc(N4CCOCC4)cc3)sc2c1	none
Cc1cnc(Nc2ccncn2)nc1NCCO	none
COc1ccc(-c2nc(NCCc3ccc(O)cc3)c3[nH]cnc3n2)cn1	none
C[C@@](O)(C(=O)Nc1ccc2cn[nH]c2c1)c1ccc(Br)cc1	none
COc1cc(NC(C)CCCN)c2ncccc2c1 (stereo not given)	ULK1 primary 64 (no result: ASK1 inh)
CN1CCC(CNC(=O)c2cccc(-n3cc(Nc4nnnn4-c4ccccc4)cn3)c2)CC1	none
CN(C)CCCOc1cc(-c2cn[nH]c2)c(F)cc1NC(=O)C(N)c1ccc(Cl)cc1 (stereo not given)	none
CCCNc1nc(Nc2ccc(-n3ccnc3)cc2)ncc1C	none
CNC(=O)c1ccccc1Nc1cc(Nc2ccc(N3CCOCC3)cc2C)ncc1C(F)(F)F	ULK1 primary 92
O=C(NCc1ccccc1)c1ccc2nc(-c3ccccc3)sc2c1	none
COc1ccccc1-n1cc(-c2ccccc2)c(-c2ccnc(Nc3ccc(-n4nc(C)nc4C)cc3)c2)n1	none
O=C(Nc1ccc2[nH]ncc2c1)C1CCCNC1 (stereo not given)	none
CC(=O)Nc1ccc(Nc2cc(C)nc(N3CCN(c4ccccn4)CC3)n2)cc1	none
COC(CNc1ncc(-c2ccc(C)cc2)cn1)OC	none (no result: ASK1 inh)
NC(=O)c1ccc(-c2nc3ccc(C(=O)NC4CCN(Cc5ccccc5)CC4)cc3s2)cc1	none
c1cnc(Nc2nc(Nc3ccc(N4CCOCC4)cc3)c3ncn(C4CCCCC4)c3n2)nc1	none
CCCNC(=O)c1ccc2nc(Nc3cc(OC)c(OC)c(OC)c3)sc2c1	none
c1ccc(CNc2ccnc(Nc3ccc(N4CCOCC4)cc3)c2)cc1	none
O=C(Nc1ccccc1)Nc1cnn(-c2ccc3c(c2)C(Nc2ccc(N4CCOCC4)cc2)CCC3)c1 (stereo not given)	ULK1 primary 45
CNS(=O)(=O)c1ccccc1Nc1nc(Nc2ccc(N3CCOCC3)cc2OC)ncc1Br	ULK1 primary 91
CC(=O)c1cccc(-c2nc(NCCO)c3ncn(C(C)C)c3n2)c1	none
c1cncc(CNc2nc(NCc3ccc4c(c3)OCO4)nc3c2ncn3-c2ccsc2)c1	none
CCN(CC)C(=O)C1CCCN(c2cc(NCCN(C(C)C)C(C)C)ncn2)C1 (stereo not given)	none
O=C(Nc1ccc2[nH]ncc2c1)[C@H](O)COc1ccc(F)cc1Br	none
Cn1nccc1Nc1nc(NCCCN2CCCC2=O)c2[nH]cnc2n1	none
Cn1cccc(-c2ccc(Nc3nccc(-c4ccc5nc(C6CC6)[nH]c(=O)c5c4)n3)cc2)c1=O	none
C[N+](C)(C)CCOC(c1ccccc1)c1ccccc1	ULK1 primary 82 (no result: ASK1 inh)
Cc1cc(Nc2ccc(N3CCOCC3)cc2)nc(N2CCc3ccccc3C2)n1	ASK1 inh 58
O=C(Nc1ccc2[nH]ncc2c1)[C@@H]1CCCN1	none
CC(C)n1cnc2c(Nc3ccccc3)nc(NCc3cccnc3)nc21	ULK1 primary 54
O=C1CCCN1CCCNc1nc(Nc2ccc(C(F)(F)F)cc2)nc2nc[nH]c12	ULK1 primary 53
O=C(NCCc1ccccc1)c1ccc2cncc(-c3ccccc3)c2n1	ULK1 primary 54.9 (no result: ASK1 inh)
Cc1cc(Nc2ccc(N3CCOCC3)cc2)nc(N2CCN(c3ccccn3)CC2)n1	ASK1 inh 46
O=C(NCCO)c1cccc(-c2ccccc2)c1	none
COc1cc(C(=O)NS(=O)(=O)c2ccccc2C)ccc1Cc1cn(C)c2ccc(NC(=O)OC3CCCC3)cc12	ULK1 primary 65 (no result: ASK1 inh)
